Only a selection was taken, and hits are over-represented in it overall.
KDM5B inh – inhibitors of human KDM5B histone demethylase; Q9UGL1; Potency, µM (top dose mostly 57.7 µM), most hits filed as inhibitors; AID 1347165; 220,000 compounds, 2.6% hits; KDM5B demethylase, FDH-coupled NADH fluorescence (FDH is formaldehyde dehydrogenase); active = well fitted inhibition curve with a large enough effect; note: nearly all actives have a fitted effect of over 70% in size
Target sequence (Q9UGL1 whole entry, looked up): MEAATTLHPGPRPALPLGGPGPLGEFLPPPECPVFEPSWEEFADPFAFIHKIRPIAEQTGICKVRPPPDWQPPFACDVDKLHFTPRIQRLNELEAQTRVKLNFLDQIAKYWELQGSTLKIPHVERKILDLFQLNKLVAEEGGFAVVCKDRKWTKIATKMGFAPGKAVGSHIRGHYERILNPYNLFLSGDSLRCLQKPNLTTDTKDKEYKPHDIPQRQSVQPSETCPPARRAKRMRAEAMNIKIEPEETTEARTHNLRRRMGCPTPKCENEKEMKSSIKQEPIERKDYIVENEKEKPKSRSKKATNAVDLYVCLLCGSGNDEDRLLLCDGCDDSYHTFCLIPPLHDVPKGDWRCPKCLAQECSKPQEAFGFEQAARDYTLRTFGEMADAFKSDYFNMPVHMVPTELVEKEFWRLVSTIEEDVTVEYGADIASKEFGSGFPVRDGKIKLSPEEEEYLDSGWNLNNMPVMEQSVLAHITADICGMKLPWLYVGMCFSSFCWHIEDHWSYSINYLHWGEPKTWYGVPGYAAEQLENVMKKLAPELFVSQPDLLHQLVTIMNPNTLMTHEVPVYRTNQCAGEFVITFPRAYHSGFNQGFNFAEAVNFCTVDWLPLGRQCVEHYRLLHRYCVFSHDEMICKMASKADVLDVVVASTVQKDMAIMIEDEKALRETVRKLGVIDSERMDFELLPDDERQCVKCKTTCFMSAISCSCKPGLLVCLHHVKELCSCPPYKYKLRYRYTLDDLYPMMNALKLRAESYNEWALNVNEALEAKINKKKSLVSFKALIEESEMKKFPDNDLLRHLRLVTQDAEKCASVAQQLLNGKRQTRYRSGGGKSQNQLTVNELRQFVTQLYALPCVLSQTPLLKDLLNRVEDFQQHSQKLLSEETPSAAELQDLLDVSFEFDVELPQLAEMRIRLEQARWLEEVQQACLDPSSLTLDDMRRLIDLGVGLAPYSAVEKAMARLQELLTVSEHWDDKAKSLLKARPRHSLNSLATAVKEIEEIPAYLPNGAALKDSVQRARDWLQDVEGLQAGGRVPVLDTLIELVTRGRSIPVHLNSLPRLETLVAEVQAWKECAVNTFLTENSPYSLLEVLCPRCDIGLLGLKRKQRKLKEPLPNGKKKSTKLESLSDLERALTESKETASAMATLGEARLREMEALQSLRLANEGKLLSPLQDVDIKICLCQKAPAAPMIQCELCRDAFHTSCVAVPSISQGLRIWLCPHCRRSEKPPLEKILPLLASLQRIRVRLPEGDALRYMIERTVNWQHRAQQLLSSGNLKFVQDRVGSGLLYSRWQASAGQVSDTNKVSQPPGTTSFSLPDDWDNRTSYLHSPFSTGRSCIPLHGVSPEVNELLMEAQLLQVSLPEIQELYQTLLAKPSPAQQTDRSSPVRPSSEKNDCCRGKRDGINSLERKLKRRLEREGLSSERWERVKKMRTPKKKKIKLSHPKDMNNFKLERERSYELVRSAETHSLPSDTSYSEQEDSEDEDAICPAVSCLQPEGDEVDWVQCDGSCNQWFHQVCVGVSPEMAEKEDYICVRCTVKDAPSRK
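KDM5BΔAP (200 nM final) in 50 mM HEPES pH 7.5, 0.01% Tween-20 was preincubated 10 min at RT with compound over a concentration range. Substrate mix (H3K4me3 12.5 µM, α-KG 25 µM, Fe²⁺, ascorbate, NAD⁺, FDH) was added, and NADH fluorescence change over 30 min gave dose-response curves.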
Hits are given with their value; 0 = inactive.

SMILES | KDM5B inh
O=C(Cn1cccc1-c1nc(-c2ccccc2)no1)NCc1ccc(Cl)cc1 | 0
Cc1ccc(NC(=O)c2ccc3ccccc3n2)c(C)c1 | 0
O=C1Cc2cc(-c3csc(NC4CC4)n3)ccc2N1 | 0
CCNc1ncnc2sc3c(c12)CCN(C(=O)COC)C3 | 35µM
COc1cncc(Nc2cnc3ccc(N(C)Cc4ccc(F)cc4)nn23)c1 | 35µM
CC(C)NC(=O)c1nc(-c2ccsc2)c2cnccn12 | 39.8µM
CC(=O)N(C1CC1)C1CCOC2(CCN(C(=O)c3ccc4nc[nH]c4c3)CC2)C1 (stereo not given) | 0
COCc1ccc2c(c1)c(OC(C)(C)C(=O)NCCCn1ccnc1)nn2Cc1ccccc1 | 0
Cc1ccccc1-c1cc(-c2c(C)noc2C)cc2c1C(=O)N(C)C2 | 0
COc1cc2c(cc1OC)C(C[C@H]1CN(S(=O)(=O)c3ccc(F)cc3)CC[C@H]1CC(=O)O)=NCC2 | 0
O=C(c1cc(F)ccc1F)N1CC(Oc2ccc(-c3nc(-c4ccccc4)no3)cc2)C1 | 0
COc1ccccc1CC(=O)NC(c1ccccc1)c1ccccc1 | 0
COc1ccc2[nH]c3c(c2c1)CCNC31CCN(C(=O)c2cc(C)[nH]n2)CC1 | 0
Oc1ccc(C2(c3cccc(Cl)c3)CCCCC2)cc1 | 0
Cc1ccccc1C(C)NC(=O)c1nn(C)c(=O)c2ccccc12 (stereo not given) | 0
Cc1ccc(C#N)c(N2CCCC(c3nccn3CC3CCC3)C2)n1 (stereo not given) | 32µM
CN(Cc1ccco1)C(=O)c1cc(-c2ccncc2)nc2ccccc12 | 0
CCc1ccc(C(=O)Nc2ccc(C(N)=O)cc2)cc1S(=O)(=O)N1CCOCC1 | 0
O=C(O)C(c1c[nH]c2cc(Cl)ccc12)N1CCN(c2ncc(Br)cn2)CC1 (stereo not given) | 0
CN1CCN(c2cc(-c3cncc(N)c3)nc(N)n2)CC1 | 20µM
Cc1ccc(C(=O)NC2CCCN(c3cc(-c4ccccc4)[nH]n3)C2)cn1 (stereo not given) | 0
Cc1cc(C(=O)NCc2ccc(F)cc2)c2ccccc2n1 | 0
Cc1oc(-c2ccccc2Cl)nc1CS(=O)(=O)CC(=O)N1CCc2ccccc21 | 0
CC(C)(C)c1ccnc(N[C@H]2CO[C@H]3[C@@H]2OC[C@@H]3NC(=O)c2ccco2)n1 | 0
Cc1nn(-c2ccccc2)c(Oc2ccc(F)cc2F)c1CCC(=O)N(C)C(C)C | 0
SMILES | KDM5B inh
Cc1ccc2nc(CO[C@H]3CN(c4ccc(C#N)cn4)C[C@H]3F)[nH]c2c1 | 17.8µM
CCN(CC)C(=O)[C@@H]1C[C@@H](NC(=O)c2ccn(CC)c(=O)c2)CN1C(C)=O | 28µM
COCc1ccc2c(c1)c(OC(C)(C)C(=O)Nc1cc(C)nn1C)nn2Cc1cccnc1 | 0
O=C(CN1C(=O)COc2ccccc21)Nc1cc(Cl)ccc1Oc1ccccc1 | 0
CC(C)(C)NC(=O)c1ccc(NC(=O)C2CCCC2)cc1 | 0
C[S+](=O)([O-])N1CC2(Cc3ccccc31)CN(C(=O)c1ccccc1Cl)C2 | 0
O=c1c(-c2ccc(Cl)cc2)coc2cc(OCCN3CCN(CCO)CC3)ccc12 | 0
Cc1cccc(OCCC(=O)OCC(=O)c2cc3ccccc3o2)c1 | 0
COc1ccc(-c2cn(C)c(=O)n3cc(CN4CC[S+](=O)([O-])CC4)nc23)cc1OC | 35µM
CC(C)(CC(=O)O)CC(=O)N1CCN2C(=O)c3cc(-c4ccccc4F)ccc3NC(=O)[C@@H]2C1 | 0
NC(=O)C1CCN(c2cc(-c3noc([C@@H]4CCCN4Cc4ccc(F)c(F)c4)n3)ccn2)CC1 | 25.1µM
COc1ccccc1-c1cc(C(=O)N2CCCC2)nn2cccc12 | 0
CNS(=O)(=O)c1ccc(NCCc2ccc(S(N)(=O)=O)s2)c([N+](=O)[O-])c1 | 0
Cc1ccc(C)c(-c2cc3c(=O)n(CCNC(=O)c4ccccc4Cl)ccn3n2)c1 | 0
Cn1ccc2c(C(=O)NCc3cccnc3)nc(-c3cccc(N4CCOCC4)c3)cc21 | 0
COCc1nc2nc(-c3ccccc3)c(-c3ccc(O)c(F)c3)cc2n1C | 0
CCc1cccc(OCCOC(=O)c2cc(C)nc3ccccc23)c1 | 0
Cc1cccc(-c2noc(CNC(=O)Nc3cccc4ccccc34)n2)c1 | 0
NC(=O)c1ccc(COC(=O)CCC(=O)c2ccc(Cl)cc2)c([N+](=O)[O-])c1 | 0
Cc1cccc(Oc2nc3c(c(=O)n(C)c(=O)n3C)n2Cc2ccccc2F)c1 | 0
O=C(N/N=C(/c1ccccc1)c1ccncc1)C1CC1 | 0
CC1(C)CC(=O)C2=C(C1)N(c1ccccc1F)C(=O)CC2c1ccc(Cl)cc1 (stereo not given) | 0
Cc1nc2ccccc2nc1CN1C(=O)C2CCCN2C1=O (stereo not given) | 0
CCc1noc(-c2ccn3c(CNC(=O)c4ccc(F)cc4Cl)nnc3c2)n1 | 0
Brc1csc(CNC2CCCc3c2cnn3Cc2ccccc2)c1 (stereo not given) | 0
SMILES | KDM5B inh
Cc1ccc(N2CC(c3noc(-c4cc(F)cc(F)c4)n3)CC2=O)cc1 (stereo not given) | 0
COc1ccc(-c2cc3c(=O)n(CCNC(=O)c4c(F)cccc4Cl)ccn3n2)cc1 | 22µM
O=C1COc2ccc(-c3ccccc3)nc2CN1Cc1ccccc1F | 0
COc1ccc(Nc2cc(C)nc3nc(-c4ccccc4C)nn23)c(OC)c1 | 0
COC(=O)COc1cccn2c(=O)c(-c3cc(C)n(-c4ccc(Cl)c(Cl)c4)n3)c(C)nc12 | 28µM
Cc1cc(C2CCCN2Cc2coc(-c3ccc(F)cc3)n2)on1 (stereo not given) | 0
Cc1ccc(-c2nnn(Cc3cc(Cl)c4c(c3)OCCCO4)n2)cc1 | 0
CC1(CNCc2ccccc2)COc2ccc(C(=O)Nc3cccnc3)cc2N1 (stereo not given) | 0
Cc1noc(-c2ccn3c(CNC(=O)c4cccc(F)c4)nnc3c2)n1 | 28µM
Fc1ccc(-c2ccc3ncc(Nc4ccnc(N5CCOCC5)c4)n3n2)cc1 | 0
COc1cccc(NC(=O)C2(C)CCc3cnc(N4CCOCC4)nc32)c1 (stereo not given) | 28µM
CCc1ccc(N2CC(c3noc(-c4nccc5ccccc45)n3)CC2=O)cc1 (stereo not given) | 31.6µM
CN1CCCN(C(=O)c2cccs2)c2ccccc21 | 0
COc1ccccc1-n1nc(-c2c(C)nc3scc(CC(=O)NCCC(C)C)n3c2=O)cc1C | 28µM
CCN(CC)C(=O)COc1cc(O)c2c(=O)cc(-c3ccccc3)oc2c1 | 0
CN(C)CCN(C)C(=O)c1cc(-c2ccccc2F)cc2c1OCCN2Cc1cccnc1 | 0
Cc1ccc(N2CC(c3noc(-c4ccncc4)n3)CC2=O)cc1 (stereo not given) | 0
Cc1cc(C)c(CNC(=O)c2nc(-c3ccc(CN(C)C)cc3)cc3c2ccn3C(C)C)c(=O)[nH]1 | 28.2µM
CCN(Cc1ccncc1)C(=O)CC1C(=O)NCCN1CCc1ccccc1 (stereo not given) | 0
CCc1ccc(N2CC(c3noc(-c4ccc(C)nc4)n3)CC2=O)cc1 (stereo not given) | 0
COc1ccc(-c2noc([C@@H]3CCCN3C(=O)c3ccc(F)cc3)n2)cc1OC | 0
CS(=O)(=O)N[C@H]1CCN2C(=O)c3cc(Br)ccc3NC(=O)[C@@H]2C1 | 0
O=C(CN1CCN(S(=O)(=O)Cc2ccccc2)CC1)Nc1cccc(Cl)c1 | 0
CC(=O)Nc1ccc(S(=O)(=O)Nc2ccc3n(c2=O)C[C@H]2C[C@@H]3CN(Cc3cn(C)c4ccccc34)C2)cc1 | 0
